Reference: PubChem BioAssay (NCI)
This is part of a sample that, as a whole, favours compounds with a hit. Of some 83,000 tested, about 20% had one in any assay.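 Treatment: one concentration, 48 hours, 96-well format. Scoring: percent growth, with anything below 10 considered active.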 The source made the active and inactive calls.

Experiments:
Experiment in all cases: NCI-60 one-dose screen, 48 h (100 = growth as untreated, 0 = no growth, -100 = all killed)
Conditions in all cases: 10 µM unless noted
RPMI-8226 leukemia = system: RPMI-8226 leukemia
OVCAR-8 ovarian = system: OVCAR-8 ovarian
OVCAR-5 ovarian = system: OVCAR-5 ovarian
OVCAR-4 ovarian = system: OVCAR-4 ovarian
SK-OV-3 ovarian = system: SK-OV-3 ovarian
IGROV1 ovarian = system: IGROV1 ovarian
OVCAR-3 ovarian = system: OVCAR-3 ovarian
HS 578T breast = system: HS 578T breast
NCI/ADR-RES ovarian = system: NCI/ADR-RES ovarian
T-47D breast = system: T-47D breast

Measured: growth

COc1cc(C2=NN(C(C)=O)C(c3ccc(OC(C)=O)cc3OC(C)=O)O2)c(OC(C)=O)c2ccccc12 (configuration not stated)
inactive: OVCAR-5 ovarian 54% | OVCAR-4 ovarian 21.1% | SK-OV-3 ovarian 20.1% | IGROV1 ovarian 21.7% | OVCAR-3 ovarian 20.5% | HS 578T breast 56.7% | NCI/ADR-RES ovarian 11.7% | T-47D breast 11.3%
active: RPMI-8226 leukemia 8.23% | OVCAR-8 ovarian 8.46%

CCOC(=O)/C(=C/c1ccccc1)C(=O)c1ccccc1
inactive: OVCAR-8 ovarian 65.3% | OVCAR-5 ovarian 97.3% | OVCAR-4 ovarian 81.8% | SK-OV-3 ovarian 92.6% | IGROV1 ovarian 65.8% | OVCAR-3 ovarian 63.5% | HS 578T breast 88% | NCI/ADR-RES ovarian 65.3% | T-47D breast 73.6%
active: RPMI-8226 leukemia 3.77%

Fc1ccc(-c2nnc(-c3c(-c4ccc(F)cc4)nc4ncccn34)o2)cc1
inactive: RPMI-8226 leukemia 92.5% | OVCAR-8 ovarian 95.7% | OVCAR-5 ovarian 87.3% | OVCAR-4 ovarian 106% | SK-OV-3 ovarian 112% | IGROV1 ovarian 106% | OVCAR-3 ovarian 110% | HS 578T breast 115% | NCI/ADR-RES ovarian 97.3% | T-47D breast 95.4%

CCC(C)(C)C(=O)O[C@H]1C[C@@H](C)C=C2C=C[C@H](C)[C@H](CC[C@@H]3C[C@@H](O)CC(=O)O3)[C@H]21
inactive: RPMI-8226 leukemia 62.7% | OVCAR-8 ovarian 48% | OVCAR-5 ovarian 87.1% | OVCAR-4 ovarian 86.6% | SK-OV-3 ovarian 70% | IGROV1 ovarian 28.8% | OVCAR-3 ovarian 85.7% | HS 578T breast 42.4% | NCI/ADR-RES ovarian 25.5% | T-47D breast 92.1%

O=C(/C=C/c1ccc(O)c(O)c1)N1CCN(c2ccc(Cl)cc2)CC1
inactive: RPMI-8226 leukemia 42% | OVCAR-8 ovarian 61.6% | OVCAR-5 ovarian 95.3% | OVCAR-4 ovarian 51.4% | SK-OV-3 ovarian 80.7% | IGROV1 ovarian 14.9% | OVCAR-3 ovarian 60.3% | HS 578T breast 80.2% | NCI/ADR-RES ovarian 58.7% | T-47D breast 49.2%

COc1ccc2c(c1)C(=O)c1c-2c(=O)n(CCCCCCC(=O)NO)c2ccccc12
active: RPMI-8226 leukemia -2.83% | OVCAR-8 ovarian 7.33% | OVCAR-5 ovarian -4.52% | OVCAR-4 ovarian 4.23% | SK-OV-3 ovarian -3.32% | IGROV1 ovarian -34.9% | OVCAR-3 ovarian -19.6% | HS 578T breast -2.26% | NCI/ADR-RES ovarian -14.1% | T-47D breast -11.8%

O=C1C(Cl)=C(N=Nc2c(Cl)c(O)c3ccccc3c2O)C(=O)c2ccccc21
inactive: RPMI-8226 leukemia 69.2% | OVCAR-8 ovarian 79.1% | OVCAR-5 ovarian 121% | OVCAR-4 ovarian 72.3% | SK-OV-3 ovarian 89.8% | IGROV1 ovarian 60.1% | OVCAR-3 ovarian 24.3% | HS 578T breast 55.3% | NCI/ADR-RES ovarian 73.8% | T-47D breast 66.9%

Cn1cc(-c2csc(-c3c[nH]c4ncccc34)n2)c2cc(F)cnc21
inactive: RPMI-8226 leukemia 70.3% | OVCAR-8 ovarian 77.5% | OVCAR-5 ovarian 87.1% | OVCAR-4 ovarian 62.4% | SK-OV-3 ovarian 81.8% | IGROV1 ovarian 66.5% | OVCAR-3 ovarian 87.8% | NCI/ADR-RES ovarian 63% | T-47D breast 43.7%

O=C1c2ccccc2-c2c1nc1ccccc1[n+]2[O-]
inactive: RPMI-8226 leukemia 106% | OVCAR-8 ovarian 108% | OVCAR-5 ovarian 94.9% | OVCAR-4 ovarian 115% | SK-OV-3 ovarian 102% | IGROV1 ovarian 99.9% | OVCAR-3 ovarian 107% | HS 578T breast 106% | NCI/ADR-RES ovarian 105% | T-47D breast 107%

c1ccc2c(c1)[nH]c1c2cc[n+]2cc3c(cc12)CCCC3
active: T-47D breast -13.8%
inactive: RPMI-8226 leukemia 32.6% | OVCAR-8 ovarian 10.7% | OVCAR-5 ovarian 48.1% | OVCAR-4 ovarian 38.9% | SK-OV-3 ovarian 23.4% | IGROV1 ovarian 66.4% | OVCAR-3 ovarian 20.9% | NCI/ADR-RES ovarian 97.7%

COc1ccc2c(c1)nc(N)c1c3cc(C)c(C)cc3cn21
inactive: RPMI-8226 leukemia 81.1% | OVCAR-8 ovarian 82.3% | OVCAR-5 ovarian 111% | OVCAR-4 ovarian 78.5% | SK-OV-3 ovarian 86.8% | IGROV1 ovarian 77.2% | OVCAR-3 ovarian 70.6% | NCI/ADR-RES ovarian 37.3% | T-47D breast 63.8%

COc1cccc2c1O/C(=C\c1c([N+](=O)[O-])ncn1C)C2=O
active: RPMI-8226 leukemia -17%
inactive: OVCAR-8 ovarian 94.4% | OVCAR-5 ovarian 108% | OVCAR-4 ovarian 106% | SK-OV-3 ovarian 93.4% | IGROV1 ovarian 97.4% | OVCAR-3 ovarian 106% | HS 578T breast 111% | NCI/ADR-RES ovarian 98.1% | T-47D breast 106%

CCOc1ccccc1C(=O)OCC(=O)Nc1cccc(S(=O)(=O)N(C)C)c1
inactive: RPMI-8226 leukemia 85.8% | OVCAR-8 ovarian 92.9% | OVCAR-5 ovarian 94.9% | OVCAR-4 ovarian 95.2% | SK-OV-3 ovarian 129% | IGROV1 ovarian 98.5% | OVCAR-3 ovarian 126% | HS 578T breast 95.3% | NCI/ADR-RES ovarian 96.8% | T-47D breast 66.5%

Cc1cc(=O)n2n1-c1ccc(Cl)cc1NC(=O)C2
inactive: RPMI-8226 leukemia 99.2% | OVCAR-8 ovarian 97% | OVCAR-5 ovarian 103% | OVCAR-4 ovarian 98.8% | SK-OV-3 ovarian 109% | IGROV1 ovarian 112% | OVCAR-3 ovarian 108% | HS 578T breast 117% | NCI/ADR-RES ovarian 108% | T-47D breast 118%
